Data reported in PMC4336329 (PLoS ONE, 2015).
In all, about 310,000 compounds went through this assay and about 14,000 (4.5%) showed an effect of 50% or more. Effects have a minus sign here. The sample as a whole holds a higher share of strong results than the screen did.

biological target: human ether-à-go-go-related gene (hERG) potassium channel (human, UniProt Q12809); assay: primary screen, population patch clamp on CHO cells stably expressing hERG; higher = less effect of the substance
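Also: peak tail current of the secondary pulse compared with the same well before compound.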

Chain of human ether-à-go-go-related gene (hERG) potassium channel (Q12809 whole entry, looked up): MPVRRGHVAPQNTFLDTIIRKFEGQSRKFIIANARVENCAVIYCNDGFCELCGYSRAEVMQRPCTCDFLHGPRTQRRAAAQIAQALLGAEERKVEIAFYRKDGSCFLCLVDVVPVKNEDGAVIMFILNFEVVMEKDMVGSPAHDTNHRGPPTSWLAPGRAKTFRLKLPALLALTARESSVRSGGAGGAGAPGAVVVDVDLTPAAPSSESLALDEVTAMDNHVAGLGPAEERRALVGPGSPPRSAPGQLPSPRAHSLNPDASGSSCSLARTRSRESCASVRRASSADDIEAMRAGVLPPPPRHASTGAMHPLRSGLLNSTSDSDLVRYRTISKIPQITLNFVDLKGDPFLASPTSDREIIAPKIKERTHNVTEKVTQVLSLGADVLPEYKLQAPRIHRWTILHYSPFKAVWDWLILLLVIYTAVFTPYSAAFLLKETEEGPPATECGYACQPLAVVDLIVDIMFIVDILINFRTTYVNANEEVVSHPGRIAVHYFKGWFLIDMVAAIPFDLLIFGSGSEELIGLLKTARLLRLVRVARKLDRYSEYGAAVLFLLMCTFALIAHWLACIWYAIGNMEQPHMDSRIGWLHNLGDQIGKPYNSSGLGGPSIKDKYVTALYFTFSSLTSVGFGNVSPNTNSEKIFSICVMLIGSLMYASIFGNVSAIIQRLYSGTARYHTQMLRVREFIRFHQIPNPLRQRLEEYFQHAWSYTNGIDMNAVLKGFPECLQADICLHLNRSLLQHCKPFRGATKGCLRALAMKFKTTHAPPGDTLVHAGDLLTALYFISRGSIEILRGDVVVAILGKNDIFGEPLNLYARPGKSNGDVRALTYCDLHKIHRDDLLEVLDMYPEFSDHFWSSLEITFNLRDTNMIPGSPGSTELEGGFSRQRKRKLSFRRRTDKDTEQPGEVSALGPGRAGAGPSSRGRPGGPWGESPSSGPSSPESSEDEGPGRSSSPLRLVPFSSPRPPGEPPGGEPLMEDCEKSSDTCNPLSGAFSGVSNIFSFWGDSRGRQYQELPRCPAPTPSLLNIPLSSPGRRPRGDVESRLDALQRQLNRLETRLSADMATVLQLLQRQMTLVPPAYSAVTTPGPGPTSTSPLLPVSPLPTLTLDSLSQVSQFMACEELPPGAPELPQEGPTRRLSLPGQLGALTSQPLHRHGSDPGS

SMILES | hERG current change (%, negative = inhibition) at 10uM
O=C(CNC(=O)c1ccccc1)NCC(O)c1ccc([N+](=O)[O-])cc1 (stereo not shown) | 10.7%
O=[N+]([O-])c1ccc(N2CCNCC2)cc1NCC1CCCO1 (stereo not shown) | -22.1%
COc1ccc([N+](=O)[O-])cc1NC1CCN(C(=O)c2cccs2)CC1 | -85.7%
COc1cc(OC)c2ccc(=O)oc2c1C(CC(=O)N1CCCC1)c1ccc(N(C)C)cc1 (stereo not shown) | 10.2%
CC1=C(C#N)C(=O)N(C2CCS(=O)(=O)C2)C(=O)/C1=C\c1ccco1 (stereo not shown) | 7.81%
Cc1ccn2cc(CCNS(=O)(=O)c3ccc4ccccc4c3)nc2c1 | -39.6%
CC(C)Cn1c(N)c(C(=O)COC(=O)c2c(F)cccc2F)c(=O)n(C)c1=O | -16.7%
COc1ccccc1NC(=O)c1cc2c(CO)cnc(C)c2oc1=Nc1ccc(OC)c(OC)c1 | 13.3%
Cc1cc(-c2nn(-c3ccccc3F)cc2CN2CCCC(O)C2)c(C)s1 (stereo not shown) | -9.16%
CCC1CCCCN1C(=O)CSc1nc2ccsc2c(=O)n1Cc1ccccc1 (stereo not shown) | -78.3%
Cc1nc(SCC(=O)NC2CCCC2)[nH]c(=O)c1Cc1ccccc1 | 7.93%
COc1ccc(Cl)cc1N(CC(=O)NC1CC2CCC1C2)S(=O)(=O)c1ccccc1 (stereo not shown) | -31.5%
Cc1c(NC(=O)COC(=O)C23CC4CC(CC(O)(C4)C2)C3)c(=O)n(-c2ccccc2)n1C | 10.1%
Cc1ccnc(SCC(=O)c2ccc(Br)s2)n1 | 3.59%
COc1ccc(N2CC(C)Cn3c2nc2c3c(=O)[nH]c(=O)n2C)cc1 (stereo not shown) | -24.3%
Cc1ccc(C)c(CN2CCSCC2)c1 | 17.3%
C=CCc1cc(C)ccc1OCC(O)CN1CCN(c2ccccc2)CC1 (stereo not shown) | -47.5%
Cc1cc(C)n2cc(CSc3nc4cc(Cl)ccc4o3)nc2n1 | -68.1%
FC(F)(F)c1nnc2c(Sc3ccc(Cl)cc3)nc3ccccc3n12 | 13.5%
CCCCCn1c(C)c2c(OCC)cccc(=O)c2c1C | -69%
Cc1ccc([N+](=O)[O-])cc1S(=O)(=O)NCCc1cn2ccccc2n1 | -2.95%
Cl.O=C(O)c1cc(S(=O)(=O)N2CCN(C(c3ccccc3)c3ccccc3)CC2)ccc1Cl | 14.7%

SMILES | hERG current change (%, negative = inhibition) at 10uM
COc1ccc(NC(=O)c2sc3ncnc(N4CCN(c5ccccn5)CC4)c3c2C)cc1Cl | -23%
OCC[C@@H]1C[C@@H](O)[C@H](O)[C@@]2(CCCO2)O1 | 6.76%
CCN(CC)CCNC(=O)CCc1c(C)nc2c(c(C)nn2-c2ccc(C)c(C)c2)c1C | -62.3%
CN(C(=O)c1ccco1)c1nc(-c2ccc(Cl)cc2)cs1 | 8.09%
CC1=C(C(=O)Nc2ccccn2)C(c2ccccc2)n2ncnc2N1 (stereo not shown) | 13.7%
CCCCN(CC)Cc1ccc(CNC(=O)Nc2ccc(F)cc2)o1 | -32.1%
O=C(CN1C(=O)S/C(=C\c2ccccc2)C1=O)NCCCn1ccnc1 | -23.4%
CN1CCCC2(CCCN(Cc3nc(Cc4cccc(C(F)(F)F)c4)no3)C2)C1 (stereo not shown) | -45.2%
COCCN1CCN(Cc2cn(C)nc2-c2ccc(Oc3ccccc3)cc2)CC1 | -65.2%
CCCNc1nc(C)nc2c1cnn2CCc1ccccc1 | -12.8%
Clc1ccccc1OCCCCN1CCNCC1.O=C(O)C(=O)O | 12.7%
O=C(OCCOCCN=C1NS(=O)(=O)c2ccccc21)C1CC(=O)N(c2ccccc2)C1 (stereo not shown) | 13.1%
CCn1cnc2cc(NCc3ccc(Br)cc3)ccc21 | -61.3%
O=C(O)c1cc(=O)c2ccccc2[nH]1 | 8.86%
CCOC(=O)C1(CCOc2ccccc2)CCN(Cc2ccc(NC(C)=O)cc2)CC1 | -79.3%
Cc1ccc(C(=O)c2coc3ccc(OCC(=O)O)cc23)cc1 | 2.16%
COCCCNc1nc2c(c(=O)[nH]c(=O)n2C)n1CC(O)COc1ccccc1C (stereo not shown) | -7.62%
O=C(NCc1ccc(F)cc1)c1c2c(nc3ccccc13)CCC2 | -21.1%
COc1ccc(C(=O)CN2CCN(S(=O)(=O)c3cccc([N+](=O)[O-])c3)CC2)cc1 | -112%
O=C(Nc1ccc(Cl)cn1)c1cccc(S(=O)(=O)N2CCOCC2)c1 | -65.4%
COc1ccccc1-n1c(=O)c2c3c(sc2n2c(SC)nnc12)CCC3 | -12.5%
O=C(COc1ccc(Cl)cc1)Nc1ccc(NC(=O)c2ccco2)cc1 | 13.4%

SMILES | hERG current change (%, negative = inhibition) at 10uM
CC(C)(C)C1CCC(=NNC(=O)C2COc3ccccc3O2)CC1 (stereo not shown) | 0.995%
CC(=O)c1cccc(NC(=O)CN2CCN(Cc3ccccc3)CC2)c1.Cl | -10.9%
Cc1ccc(-n2nnc3c(=O)n(CC(=O)NCc4ccccc4)cnc32)cc1 | -15.5%
Cc1ccc(S(=O)(=O)N2CCN(CC(=O)N/N=C/c3ccc(Br)s3)CC2)cc1 | -49%
CCN(CC)C(=O)C1CCCN(Cc2ccc3c(c2)OCO3)C1 (stereo not shown) | 10%
COC(=O)c1cc(CNC(=O)c2ccccc2Cl)ccc1OC | 0.487%
CCOC(=O)N1CCN(C(=O)/C(=C/c2cccs2)NC(=O)c2cccs2)CC1 | -45.7%
O=C(Nc1ccccc1N1CCCCC1)c1ccccc1F | -14.5%
Cc1ccc(S(=O)(=O)NCCCCCC(=O)Nc2cccc(C)c2)cc1 | -39.2%
COC(=O)N/N=C/c1ccc(-c2cccc(Cl)c2)o1 | -3.5%
COc1cc(SC)ccc1C(=O)NCCNC(=O)c1nonc1N | -6.81%
Cc1c(-c2ccncc2)oc2ccc(Br)cc2c1=O | -41.2%
COc1cc(NC(=O)c2ccccc2Cl)c(OC)cc1NC(=O)CN1CCOCC1 | -3.34%
CCc1cc(Cn2nc(-c3ccccc3)cc2C(=O)NCC2CC2)on1 | -51.8%
Clc1ccc(CSc2nnc(-c3cccnc3)n2Cc2ccco2)c(Cl)c1 | -68.7%
O=c1[nH]c(-c2ccc(Cl)cc2)cs1 | 9.25%
O=C(COC(=O)c1cc(=O)[nH]c2ccccc12)Nc1ccc(Cl)cn1 | 6.92%
CCOC(=O)C1CCN(C(=O)COc2ccc([N+](=O)[O-])cc2)CC1 | -60.8%
CCOc1ccc(-n2nnc3c(=O)n(CC(=O)N4CCCc5ccccc54)cnc32)cc1 | -4.52%
COc1ccc(CCNC(=O)C2Cc3ccccc3C(=O)O2)cc1 (stereo not shown) | -1.35%
CCCCNC(=O)CS(=O)Cc1nc(-c2ccc(C)cc2)oc1C (stereo not shown) | -17.5%
CC1CC(C)(C)CC(=O)C1C(=O)c1ccccc1 (stereo not shown) | 16.4%

SMILES | hERG current change (%, negative = inhibition) at 10uM
COc1cccc(OCc2cc(C(=O)N(Cc3nccn3C)C(C)C)no2)c1 | 8.5%
CCN1CCN(CCOc2ccccc2OCc2ccccc2)CC1.O=C(O)C(=O)O | -73.2%
N#Cc1ccc(CN2CCN(C(=O)c3ccc(S(=O)(=O)NCc4ccco4)cc3)CC2)cc1 | -59.8%
COc1ccc(C2=NS(=O)(=O)N(C)C(C(=O)Nc3ccc(C)cc3)=C2)cc1 | -2.89%
Cc1cc(C)cc(N(C(=O)CNC(=O)c2ccco2)C(C(=O)NC2CCCCC2)c2ccncc2)c1 (stereo not shown) | -10%
O=C1CCc2cc(S(=O)(=O)N3CCC(C(=O)NC4CCCC4)CC3)ccc2N1 | -4.68%
O=C(CCC(=O)N1CCOc2ccccc21)NCCc1ccccc1 | -6%
CCCCOc1ccc(CSc2n[nH]c(C)n2)cc1 | -1.41%
O=C(NCCc1c[nH]c2ccccc12)/C(=C/c1cccnc1)NC(=O)c1cccs1 | -19.1%
COc1cc2c(cc1OC)C(COc1ccccc1OC)N(C(C)=O)CC2 (stereo not shown) | 14.8%
O=C(NCCc1ccccn1)c1cc(-c2ccc(Cl)cc2)nc2ccccc12 | -19.6%
COc1ccc(S(=O)(=O)Cc2ccc(C(=O)N3CCOCC3)o2)cc1 | 1.23%
NS(=O)(=O)c1ccc(NCCCn2ccnc2)c([N+](=O)[O-])c1 | 8.43%
O=C(OCCN1CCN(C2=NS(=O)(=O)c3ccccc32)CC1)c1ccccc1F | -16.9%
COc1ccc(C2SCC(=O)Nc3c2c(C)nn3-c2ccccc2)cc1 (stereo not shown) | -7.35%
CCCn1c(N2CCN(CC(=O)NCc3cccs3)CC2)nc2ccccc21 | -74.7%
Cc1cc(C(F)(F)F)nn1CC(=O)Nc1ccc2c(c1)OCO2 | -2.91%
Cc1nnc(SCC(=O)Nc2ccc(N3CCOCC3)cc2)o1 | 10.3%
COc1ccccc1NS(=O)(=O)c1ccc(C)c(C(=O)NCC2(N(C)C)CCCCC2)c1 | -42.9%
